In PubChem BioAssay (NCATS):
Several values for one entry are separate records, joined by “and”; a condition that tells them apart may be missing. Identical values can stand only once. Results filed as inconclusive are left out. Where a call stands in place of a potency, no number is given. Activity calls are given as the source filed them. Unless noted, calls follow the shape of the dose curve; as a rule, active = well fitted curve in the direction sought with a large enough effect; inconclusive = small, poorly fitted or top-dose-only effect, or another doubt; inactive = no such curve, though single readings can be large; an effect the other way counts as inactive or inconclusive.

Experiments:
[1] = Cell Viability - Hek293 (AID 427;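 active = compounds whose dose-response curve shows a full or clear partial loss of cell viability, called from curve shape rather than a numeric limit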;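 also: potency is read from the fitted curve at half-maximal effect; cells exposed to compound for 40 hours at 37 °C before reading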); conditions: qHTS
Method in brief: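 HEK293 cells in complete medium were exposed to compound for 40 hr at 37 °C, then cellular ATP was read by CellTiter-Glo luminescence. Data were normalized to DMSO (basal) and 100 uM tamoxifen (100% inhibition), and AC50 came from Hill fits.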

[2] = Cell Viability - SK-N-SH (AID 435; calls by dose curve; also: potency is read from the fitted curve at half-maximal effect); conditions: SK-N-SH neuroblastoma cell viability qHTS
Method in brief: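 qHTS cytotoxicity: CellTiter-Glo ATP luminescence after 40 h compound exposure of human neuroblastoma SK-N-SH cells at 37 °C. AC50 derived by Hill-equation fitting, with DMSO as basal and 100 uM tamoxifen as full inhibition.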

[3] = Cellular Toxicity (caspase-3) HepG2 (AID 654); conditions: HepG2 caspase-3 activation, luminescence, 0% = DMSO only, 100% = tamoxifen; series mostly up to 92.2 µM;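 also: cells exposed to compound for 16 hours before reading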
Method in brief: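 Caspase 3/7 activation is measured as a luminescence increase (aminoluciferin substrate) after 16 h compound exposure of human hepatocarcinoma HepG2 cells. AC50 values are Hill fits, scaled between DMSO baseline and 100 uM tamoxifen stimulation.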

[4] = Cellular Toxicity (caspase-3) Mesangial (AID 660); conditions: mesangial cells, normalized: DMSO 0%, 100 µM tamoxifen 100%; series mostly up to 91.7 µM;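 also: combined caspase 3 and 7 activity read by Caspase-Glo luminescence; cells exposed to compound for 16 h before the caspase read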
Method in brief: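 Caspase 3/7 activation measured by Caspase-Glo 3/7 luminescence (20 min, room temperature) following 16 h exposure of mesangial cells (1000/well); AC50 from Hill-equation fit, normalized to DMSO and 100 uM tamoxifen.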

[5] = Cellular Toxicity (caspase-3) Hek293 (AID 664); conditions: HEK293 caspase-3 activation, DMSO = 0%, 100 µM tamoxifen = 100%; at 92.2 µM (top of the series);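 also: cells exposed to compound for 16 h at 37 °C before readout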
Method in brief: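 Concentration-response qHTS: caspase 3/7 activation measured by luminescent aminoluciferin substrate cleavage after 16 h compound exposure of Hek 293 cells. AC50 from Hill equation, with DMSO as basal and 100 uM tamoxifen as 100%.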

[6] = MultiTox-Fluor Cytotoxicity Assay - LYMP1-001 - Dead Cells (AID 946); conditions: LYMP1-001 lymphoblastoid cells, dead-cell protease fluorescence; series mostly up to 92.2 µM
Method in brief: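 LYMP1-001 lymphoblastoid cells (2500/well) treated 16 h at 37 C. Dead-cell protease cleavage of bis-AAF-R110 read at Ex/Em 485/520. Normalized to DMSO and 15 uM tetraoctylammonium bromide; AC50 from Hill fits.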

[7] = Cell Viability - LYMP1-002 - Assay at 16 hr (AID 948); conditions: LYMP1-002 lymphoblastoid cell viability; series mostly up to 92.2 µM
Method in brief: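 ATP luminescence (CellTiter-Glo) was measured after 16 hr compound exposure at 37 C of 2500 lymphoblastoid LYMP1-002 cells per well. Concentration-response curves were fitted with the Hill equation to give AC50.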

[8] = Cell Viability - LYMP2-003 (AID 965); conditions: LYMP2-003 lymphoblastoid cell viability; series mostly up to 92.2 µM;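 also: cells exposed to compounds for 24 h before reading; nearly all actives have a fitted effect of over 50% in size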
Method in brief: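 CellTiter-Glo luminescence quantified ATP loss after 24 h compound treatment of LYMP2-003 lymphoblastoid cells at 37 C. Titration series were fitted with the standard Hill equation to give AC50.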

[9] = Cell Viability - LYMP2-024 (AID 988); conditions: LYMP2-024 lymphoblastoid cell viability; series mostly up to 92.2 µM; also: nearly all actives have a fitted effect of over 60% in size
Method in brief: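 Cytotoxicity was taken as a decrease in ATP (CellTiter-Glo luminescence) after 24 hr compound exposure at 37 C of LYMP2-024 lymphoblastoid cells, 2500 cells/well. Concentration-response data were fitted to the Hill equation to give AC50.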

[10] = Cell Viability - LYMP2-026 (AID 989); conditions: LYMP2-026 lymphoblastoid cell viability, qHTS; series mostly up to 92.2 µM; also: nearly all actives have a fitted effect of over 50% in size
Method in brief: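 Cytotoxicity read as ATP-dependent luminescence (CellTiter-Glo, 30 min room temperature) after 24 h compound treatment at 37 C. LYMP2-026 lymphoblastoid line seeded at 2500 cells/well; AC50 derived by standard Hill equation.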

[11] = Cell Viability - LYMP1-002 - Assay at 24 hr (AID 993); conditions: LYMP1-002 lymphoblastoid cells viability; series mostly up to 92.2 µM
Method in brief: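 qHTS cytotoxicity at 24 h: CellTiter-Glo ATP luminescence in lymphoblastoid line LYMP1-002 incubated with compound at 37 °C. Concentration-response modeled with the Hill equation for AC50; tetraoctylammonium bromide served as positive control.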

[12] = qHTS assay for small molecule agonists of retinoid X receptor alpha signaling (AID 588544); conditions: HEK293T RXRa-UAS-bla, beta-lactamase reporter, 18 h; 530 nm emission
[13] = target: Thyroid hormone receptor beta (Homo sapiens) (UniProt P10828); experiment: qHTS assay for small molecule agonists of thyroid hormone receptor beta signaling (AID 588545; calls by dose curve); conditions: TR-UAS-bla GripTite HEK 293, beta-lactamase ratio, agonist mode, 18 h; series mostly up to 76.7 µM
Method in brief: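 HEK 293 TR-UAS-bla; agonist mode; 18 hrs, 37 C; CCF4, ex 405/em 460 and 530 nm; norm. T3 10 nM = 100%, DMSO = 0%; Hill fit → EC50, efficacy.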

[14] = target: Retinoic acid receptor RXR-alpha (Homo sapiens) (UniProt P19793); experiment: qHTS assay for small molecule antagonists of retinoid X receptor alpha signaling (AID 588546; active = well fitted inhibition curve with a large enough effect in the signal ratio, with a control signal flat, not every such curve was filed as active; the % refers to the signal ratio;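 also: cells stimulated with 9-cis-retinoic acid as agonist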); conditions: HEK293T RXRa-UAS-bla, beta-lactamase ratio, antagonist mode
Method in brief: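 Beta-lactamase reporter inhibition, read as CCF4 fluorescence ratio (ex 405, em 460/530 nm) after 2 h at RT. HEK293T UAS-bla cells, 2500/well, were stimulated with 9-cis-RA at 500 or 100 nM final alongside test compound for 18 h at 37 C.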

[15] = target: Nuclear receptor ROR-gamma (Homo sapiens) (UniProt P51449); experiment: qHTS assay for small molecule antagonists of the retinoid-related orphan receptor gamma (ROR-gamma) signaling pathway (AID 651802); conditions: ROR-gamma antagonist cell reporter assay; series mostly up to 92.2 µM;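 also: CHO cells with doxycycline-induced ROR-gamma expression; luciferase reporter luminescence driven by ROR response element; nearly all actives have a fitted effect of over 60% in size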
Method in brief: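 Luminescence (One-Glo, 30 min RT) measured 16 h after compound addition and doxycycline induction at 37C. Reporter: RORE-luciferase under TET-inducible ROR-gamma in CHO cells.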

[16] = qHTS assay for cell viability of the p53RE-bla HCT-116 cell line (AID 743292); conditions: p53RE-bla HCT-116 viability, ATP luminescence, 16 h; series mostly up to 95 µM; also: nearly all actives have a fitted effect of over 55% in size
Method in brief: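 After plating at 4,000 cells per well and a 5 h rest at 37 C, HCT-116 cells carrying p53RE-bla received test chemicals in DMSO. Sixteen hours later at 37 C, CellTiter-Glo was added and luminescence recorded following 30 min at room temperature.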

[17] = MultiTox-Fluor Cytotoxicity Assay - LYMP1-002 - Dead Cells (AID 960); conditions: LYMP1-002 lymphoblastoid cells, dead-cell protease fluorescence; series mostly up to 46.1 µM; also: nearly all actives have a fitted effect of over 60% in size
Method in brief: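 Dead-cell fluorescence (Ex/Em 485/520) after 16 h compound exposure at 37 C of LYMP1-002 lymphoblastoid cells in complete medium; AC50 by Hill equation, with data scaled between DMSO and 15 uM tetraoctylammonium bromide.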

[18] = target: Tumor necrosis factor (Homo sapiens) (UniProt P01375); experiment: qHTS assay to identify small molecules that stimulate Tumor Necrosis Factor-alpha (TNF-alpha) secretion (AID 651757; active = well fitted curve in the direction sought with a large enough effect in the signal ratio; the % refers to the signal ratio); conditions: Human cells, HTRF 665/615 ratio; series mostly up to 92.2 µM
Method in brief: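 Secreted TNF-alpha quantified by TR-FRET sandwich of two labeled anti-TNF-alpha antibodies, incubated 3 hr at room temperature. Preceded by 17 hr, 37 C compound treatment of THP-1 cells at 3000 cells/well.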

[19] = qHTS assay for small molecule agonists of the antioxidant response element (ARE) signaling pathway measured by Nrf2-dependant transcriptional activity (AID 720636; active = well fitted curve in the direction sought with a large enough effect in the repeat runs; an effect the other way counts as inactive or inconclusive;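 also: HepG2 cells with an ARE-driven luciferase reporter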); conditions: ARE-luc HepG2, Nrf2 luciferase reporter, 16 h; series mostly up to 92.4 µM
Method in brief: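 ONE-Glo luminescence, read 30 min after reagent addition at room temperature, reflected ARE reporter activity in HepG2 cells that had been incubated with compound for 16 hr at 37 C in 1% dialyzed FBS.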

[20] = Cell Viability - N2a (AID 540); conditions: N2a mouse neuroblastoma cell viability; activity change, negative = cytotoxicity: at 92.2 µM (top of the series); also: nearly all actives have a fitted effect of over 45% in size
Method in brief: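 CellTiter-Glo ATP luminescence, read 20 min after reagent at room temperature, reported viability following 40 h compound treatment at 37 °C. N2a mouse neuroblastoma cells seeded 1500/well; Hill equation gave AC50.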

Thyroid hormone receptor beta (Homo sapiens), sequence (P10828 whole entry, looked up): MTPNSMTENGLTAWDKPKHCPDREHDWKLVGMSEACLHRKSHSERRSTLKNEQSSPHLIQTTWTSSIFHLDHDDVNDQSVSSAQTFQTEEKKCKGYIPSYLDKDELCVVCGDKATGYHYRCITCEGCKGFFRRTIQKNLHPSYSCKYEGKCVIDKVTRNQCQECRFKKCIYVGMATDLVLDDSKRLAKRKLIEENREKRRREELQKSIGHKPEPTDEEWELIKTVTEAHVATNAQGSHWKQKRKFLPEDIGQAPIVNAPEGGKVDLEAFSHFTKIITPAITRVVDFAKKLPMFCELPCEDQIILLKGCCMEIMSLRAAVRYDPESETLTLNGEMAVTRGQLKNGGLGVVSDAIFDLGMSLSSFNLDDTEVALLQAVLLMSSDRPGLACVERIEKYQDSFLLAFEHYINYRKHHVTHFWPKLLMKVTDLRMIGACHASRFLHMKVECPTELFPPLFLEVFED
Tumor necrosis factor (Homo sapiens), sequence (P01375 whole entry, looked up): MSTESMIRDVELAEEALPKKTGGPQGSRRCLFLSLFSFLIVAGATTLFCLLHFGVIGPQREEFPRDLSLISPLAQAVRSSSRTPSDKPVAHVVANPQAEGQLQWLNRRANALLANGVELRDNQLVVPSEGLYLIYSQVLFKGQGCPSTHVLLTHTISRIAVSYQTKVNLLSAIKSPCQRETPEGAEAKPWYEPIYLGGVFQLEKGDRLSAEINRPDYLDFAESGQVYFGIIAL
Retinoic acid receptor RXR-alpha (Homo sapiens), sequence (P19793 whole entry, looked up): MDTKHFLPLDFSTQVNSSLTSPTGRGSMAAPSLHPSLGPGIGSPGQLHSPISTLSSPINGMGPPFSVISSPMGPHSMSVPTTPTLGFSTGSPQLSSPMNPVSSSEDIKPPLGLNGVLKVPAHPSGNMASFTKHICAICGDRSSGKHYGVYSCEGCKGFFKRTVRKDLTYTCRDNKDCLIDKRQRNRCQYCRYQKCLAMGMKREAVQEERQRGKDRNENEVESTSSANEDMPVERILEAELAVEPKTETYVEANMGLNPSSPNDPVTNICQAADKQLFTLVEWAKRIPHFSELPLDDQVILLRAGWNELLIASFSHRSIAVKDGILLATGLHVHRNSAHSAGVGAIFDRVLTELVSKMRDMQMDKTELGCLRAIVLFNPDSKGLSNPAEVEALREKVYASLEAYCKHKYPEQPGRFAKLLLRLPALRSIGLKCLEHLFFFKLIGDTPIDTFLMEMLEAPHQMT
Nuclear receptor ROR-gamma (Homo sapiens), sequence (P51449 whole entry, looked up): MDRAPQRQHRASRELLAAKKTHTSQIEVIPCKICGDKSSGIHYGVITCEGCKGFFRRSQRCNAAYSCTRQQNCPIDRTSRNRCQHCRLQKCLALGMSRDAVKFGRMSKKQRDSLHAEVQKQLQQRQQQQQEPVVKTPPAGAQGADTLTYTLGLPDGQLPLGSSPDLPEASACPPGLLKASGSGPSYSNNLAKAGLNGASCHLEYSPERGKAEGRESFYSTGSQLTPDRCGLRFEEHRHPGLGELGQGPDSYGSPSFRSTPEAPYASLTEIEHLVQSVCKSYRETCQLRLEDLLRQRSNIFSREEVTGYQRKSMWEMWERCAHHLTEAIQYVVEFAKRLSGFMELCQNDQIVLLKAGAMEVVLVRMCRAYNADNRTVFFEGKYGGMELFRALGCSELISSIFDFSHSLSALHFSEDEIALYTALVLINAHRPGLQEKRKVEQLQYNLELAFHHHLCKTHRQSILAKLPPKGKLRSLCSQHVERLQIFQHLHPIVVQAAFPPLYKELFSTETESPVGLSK

Structure (SMILES) | Potency [1] | Potency [2] | outcome [3] | outcome [4] | caspase-3 activation [5] | outcome [6] | outcome [7] | Potency [8] | Potency [9] | Potency [10] | Potency [11] | max response [12] | Potency [13] | max response [14] | Potency [15] | Potency [16] | Potency [17] | outcome [18] | Potency [19] | Potency [20]
Cc1ccc2c(c1N)C(=O)c1ccccc1C2=O | > 92 µM (inactive) | > 92 µM (inactive) | inactive | inactive | -8.32% (inactive) | inactive | inactive | inactive | inactive | inactive | inactive | -11.3% and 17.2% | inactive | 9.57% (inactive) and -23.7% (inactive) | inactive | inactive |  |  |  | 
COP(=S)(OC)SCn1nnc2ccccc2c1=O |  |  | inactive | inactive | 0.18% (inactive) | inactive | inactive | inactive | inactive |  | inactive |  | inactive |  | inactive | inactive | inactive | inactive | inactive | 
O=[N+]([O-])c1cc(Cl)c(Cl)c(Cl)c1 | > 92 µM (inactive) | > 92 µM (inactive) | inactive | inactive | 2.74% (inactive) | inactive | inactive | inactive | inactive | inactive | inactive | 9.3% | inactive | -5.05% (inactive) | inactive | inactive | inactive | inactive | inactive | inactive
CCCCCCCCCCCCCl | > 92 µM (inactive) | > 92 µM (inactive) | inactive | inactive | 2.31% (inactive) | inactive | inactive |  | inactive | inactive |  | -9.69% | inactive | -4.83% (inactive) |  | inactive | inactive | inactive | inactive | inactive
Cc1ccc(N)c(C)c1 | > 92 µM (inactive) | > 92 µM (inactive) |  | inactive | 1.54% (inactive) | inactive | inactive | inactive | inactive |  | inactive | -7.75% | inactive | -1.52% (inactive) |  | inactive | inactive | inactive | inactive | inactive
CCCC[N+](=O)[O-] | > 92 µM (inactive) | > 92 µM (inactive) | inactive | inactive | 23.2% (inactive) | inactive | inactive | inactive | inactive | inactive | inactive | -5.28% | inactive | -6.25% (inactive) |  | inactive | inactive | inactive | inactive | inactive
ClCCBr | > 92 µM (inactive) | > 92 µM (inactive) |  |  |  | inactive | inactive | inactive | inactive |  | inactive | -16.9% | inactive | -1.05% (inactive) | inactive | inactive | inactive | inactive | inactive | inactive
Cc1cc(N=Nc2ccccc2C)ccc1N | > 92 µM (inactive) | > 92 µM (inactive) | inactive | inactive | -5.62% (inactive) | inactive | inactive | inactive | inactive | inactive | inactive |  | inactive | -17.1% (inactive) | inactive | inactive |  |  |  | inactive
CCOC(=O)CBr | > 92 µM (inactive) | > 92 µM (inactive) |  | inactive | 1.06% (inactive) | inactive | inactive | inactive | inactive | inactive | inactive | 8.56% | inactive | -3.36% (inactive) | inactive | inactive | inactive | inactive | inactive | inactive
c1ccc(N=NNc2ccccc2)cc1 | > 92 µM (inactive) | > 92 µM (inactive) | inactive | inactive |  | inactive | inactive | inactive | inactive | inactive | inactive | 7.75% | inactive | -17.2% (inactive) | inactive | inactive | inactive | inactive |  | inactive
O=C(O)C(Br)CBr (stereo unspecified) | > 92 µM (inactive) | > 92 µM (inactive) | inactive | inactive | 1.8% (inactive) |  | inactive | inactive |  | inactive | inactive | 10.3% | inactive |  | inactive | inactive | inactive | inactive | inactive | inactive
C1CC2OC2CC1C1CO1 (stereo unspecified) | > 92 µM (inactive) | > 92 µM (inactive) | inactive |  | -2.81% (inactive) | inactive | inactive | inactive | inactive | inactive | inactive | -2.62% | inactive | 10.1% (inactive) and -3.3% (inactive) | inactive |  | inactive | inactive | inactive | inactive
C(CCOCC1CO1)COCC1CO1 (stereo unspecified) | > 92 µM (inactive) | 27.7 µM (inactive) | inactive | inactive | 0.467% (inactive) |  | inactive |  |  | inactive | inactive | -1.76% | inactive | 15.6% (inactive) | inactive | inactive | inactive | inactive | inactive | inactive
CCOP(=S)(OCC)Oc1nc(Cl)c(Cl)cc1Cl | > 92 µM (inactive) | > 92 µM (inactive) | inactive | inactive |  | inactive | inactive | inactive | inactive | inactive | inactive | -1.15% | inactive |  |  | inactive | inactive | inactive | inactive | inactive
